About 3,000 (1%) of roughly 290,000 compounds were called active. This is one part of a sample in which actives are shown more often than they occur. Unmarked numbers belong to inactive results. Rule as the data show it: active = inhibition mostly above about 36% (no sharp cut-off); inactive = mostly below about 34%.

The test in a line: inhibition of NOD1-driven NF-kB reporter – cell-based, luminescence, uHTS, primary screen (AID 1578).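 Also: HEK-293T reporter cells stimulated with the NOD1 agonist gamma-tri-DAP.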 The following applies: NOD1-driven NF-kB luciferase reporter cells, at 4 µM, active compounds read high.
Usually inhibition stands for the change of the read-out against control, counted positive when it falls. As for `Cc1cnn(C2CCN(C)CC2)c1N`, the inhibition is -8.2%.
On to `O=C1NC(=O)C(=Cc2ccc3ccccc3c2)C(=O)N1`, for which the inhibition is -4.2%.
For `C=C(C)Cn1c(=O)n(CC2CS2)c2ccccc21` (centres undefined), the inhibition is 8.9%.
Turning to `O=C1NC(=S)NC(=O)C1=Cc1cccc2cc3ccccc3cc12`, the inhibition was 59.4% (active).
`CCOc1cc2c(cc1OCC)-n1cccc1C(c1ccc(OC)cc1)NC2` (centres undefined): the inhibition was -5.9%.
In the case of `CCN1C(=O)C(=C/C=C/c2ccco2)C(=O)N(CC)C1=S` it was -25.5%.
In the case of `COc1ccc(/C=C/C(=O)c2c(O)n(CCC3=CCCCC3)c(=O)[nH]c2=O)cc1OC` it was 14.2%; in that of `CCC(=O)c1cn(Cc2ccccc2C#N)c2ccccc12`, 8.5%.
Take `CCOC(=O)c1ccc(NC(=O)c2c(O)[nH]c(=O)[nH]c2=O)cc1`: the inhibition is -19%.
As to `CCOC(=O)CNC(=S)N1CC2C[C@@H](C1)Cn1c2cccc1=O`, the inhibition is 0.7%.
In the case of `CN(C)C(=O)Oc1ccc2c(c1)O/C(=C\c1cccc([N+](=O)[O-])c1)C2=O`, the inhibition is -9.1%.
For `O=c1[nH]c(=S)n(Cc2ccc(F)cc2)c(O)c1C=NCCCn1ccnc1`, the inhibition was -9.5%.
Consider `O=[N+]([O-])c1ccc(C2[C@H]3C(c4ccccc4)=NC4(CCCC4)N23)cc1` (some centres undefined), for which the inhibition is -19.9%.
In the case of `O=C(CNC(=O)OCc1ccccc1)NCC(=O)Nc1ccc(Br)cc1C(=O)c1ccccc1` it was 22%; in that of `Cc1ccc2cc(C=C(C#N)C#N)c(Cl)nc2c1`, 72.2% (active); in that of `C=CCn1c(O)c(C(CC)=Nc2cccc(C(=O)O)c2)c(=O)[nH]c1=O`, 5.1%.
As for `c1ccc(-c2cc(-c3ccccc3)[n+](-c3ccccc3)c(-c3ccccc3)c2)cc1`, the inhibition is 65.7% (active).
As to `COc1cc(C=C2C(=O)NC(=O)NC2=O)ccc1OCc1ccc([N+](=O)[O-])cc1`, the inhibition is -52%.
Regarding `COc1cc(/C=C(/C)[N+](=O)[O-])ccc1OCc1ccccc1Cl`, the inhibition was 86.8% (active).
As for `Cc1cccc(N2CCN(CCc3ccccc3)CC2)c1C`, the inhibition is 11.9%.
In the case of `CCOc1ccc(-n2c(O)c(C=Nc3ccc(NC(C)=O)cc3)c(=O)[nH]c2=O)cc1`, the inhibition is -7.1%.
Consider `Cc1ccc(N2C(=O)CC(=O)NC2=O)cc1`, for which the inhibition was -5.6%.
As to `NC1=C([N+](=O)[O-])C(c2ccc3c(c2)OCO3)c2c(c3ccccc3oc2=O)O1` (centres undefined), the inhibition is -6%.
In the case of `O=S(=O)(c1ccc(Cl)cc1)N1CN2CCN(C2)C1` it was -10.2%; in that of `O=C(CSC1c2ccccc2-c2ccccc21)N/N=C/c1ccccc1O`, 80.9% (active); in that of `CC1CCN(S(=O)(=O)c2ccc(NN=C(C#N)C#N)cc2)CC1`, -29.8%.
Take `CC(=O)[C@@]1(O)CC[C@H]2[C@@H]3CC=C4C[C@@H](O)CC[C@]4(C)[C@H]3CC[C@@]21C`: the inhibition was -24.8%.
In the case of `Cc1cc(C=C2C(=O)NC(=S)NC2=O)c(C)n1C1CCCC1` it was 24.9%; in that of `Cc1cccc(N2C(=O)NC(=O)/C(=C\C=C\c3ccco3)C2=O)c1`, -6.1%; in that of `CCOc1cc2c(cc1OCC)-n1cccc1C(c1ccccc1OC)NC2` (centres undefined), 4.7%.
The value for `O=[N+]([O-])c1ccc(-[n+]2c(-c3ccccc3)cc(-c3ccccc3)cc2-c2ccccc2)cc1` was -8.8%; that for `Cc1cc(C)n(-c2ccc(NN=C(C#N)C#N)cc2)n1` was 41.2% (active); that for `CN(C)c1ccc(C=C(C#N)C#N)cc1` was -35.8%.
In the case of `CCOC(=O)CNC(=O)CNC(=O)C(Cc1ccc(N(CCCl)CCCl)cc1)NC(C)=O` (centres undefined) it was -43.1%; in that of `C=CCn1c(O)c(C(CC)=NCc2cc(OC)cc(OC)c2)c(=O)[nH]c1=O`, 0.2%.
`O=C1NC(=O)N(Cc2ccccc2)C(=O)/C1=C\C=C\c1ccco1`: the inhibition is 61.5% (active).
In the case of `Cc1ccccc1NC(=O)CCl` it was 18.4%; in that of `O=C(CSC1c2ccccc2-c2ccccc21)N/N=C/c1ccccc1`, 14.7%.
The value for `CCOC(=O)C1=C(N)OC2=C(C(=O)CCC2)C12C(=O)N(C)c1ccccc12` (centres undefined) was -7.5%; that for `N#CC(C#N)=NNc1ccc(-n2ccc(C(F)(F)F)n2)cc1` was 36.7% (active).
Regarding `O=c1cccc2n1CC1CC2CN(C(c2cccc(F)c2)c2sc3ncnn3c2O)C1` (centres undefined), the inhibition is -12.7%.
With `CC12CC[C@H]3[C@@H](CCC4(O)C[C@H](O)CCC34/C=N/NC(=O)c3ccccc3Cl)C1(O)CCC2C1=CC(=O)OC1` (some centres undefined), the inhibition was 3%.
On to `CC(C)CN1CCN(Cc2ccc(C(F)(F)F)cc2)CC1CCO` (centres undefined), for which the inhibition is -10.4%.
On to `CC(C)n1c(O)c(C2c3cc(Cl)ccc3Oc3[nH]c(=O)n(C(C)C)c(=O)c32)c(=O)[nH]c1=O` (centres undefined), for which the inhibition is 61.3% (active).
Consider `Cc1ccsc1C(=O)C1CCCN(Cc2cnc(N3CCCC3)s2)C1` (centres undefined), for which the inhibition was 11.2%.
Consider `CCCCN1C(=O)/C(=C/C=C/c2ccco2)C(=O)NC1=S`, for which the inhibition is -32.6%.
As to `CCN(CC)CCN=Cc1c(O)n(Cc2ccco2)c(=O)[nH]c1=O`, the inhibition was -5.5%.
On to `C/C(=N\N1CCCCCC1)c1c(O)n(C2CCCCC2)c(=O)[nH]c1=O`, for which the inhibition was -7.2%.
The value for `Cc1ccsc1C(=O)C1CCCN(Cc2cnc(N(C)C)s2)C1` (centres undefined) was -26.4%.
For the molecule `CC(=O)c1cn(Cc2ccccc2C#N)c2ccccc12`, the inhibition is 78% (active).
For `O=C1NC(=O)N(Cc2ccccc2)C(=O)/C1=C\c1ccco1`, the inhibition is -5.6%.
Regarding `O=C(CSC1c2ccccc2-c2ccccc21)N/N=C/c1ccccc1C(=O)O`, the inhibition was -22.4%.
In the case of `CCn1cc(C(=O)NCc2ccccc2)c2ccccc21`, the inhibition was -16.6%.
As for `O=C1NC(=O)C(=Cc2ccc(Sc3ccccc3)o2)C(=O)N1`, the inhibition was 1.7%.
The value for `CC(=O)Nc1ccc(CC(=O)N2CCN(Cc3ccccc3)CC2)cc1` was 25.2%; that for `Cc1ccsc1C(=O)C1CCCN(Cc2cnc(N3CCOCC3)s2)C1` (centres undefined) was 46.6% (active); that for `Cc1ccc(N2C(=O)NC(=O)/C(=C/C=C/c3ccco3)C2=O)cc1` was 87.4% (active).
With `CCOC(=O)Cc1csc(NC(=O)c2c(O)c3ccccc3n(CCC(C)C)c2=O)n1`, the inhibition is -27.7%.
With `COC(=O)c1c(C)n(Cc2ccccc2)c2ccc(O)cc12`, the inhibition was 19.6%.

The values are drawn from PubChem BioAssay AID1578 (Sanford-Burnham Center for Chemical Genomics, 2009).
